A short description of test [1]: A549 cell cytotoxicity, dose response, cytotoxicity control, plate reader, cherry-pick, antagonist series (AID 743412).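 Note: 0% = neutral control wells and -100% = positive control wells.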
The nature of test [2]: toxicity toward HepG2 liver cells – cell-based, plate reader, cherry-pick, antagonist series, cytotoxicity control, dose response (AID 743416).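 Note: 0% = neutral control wells and -100% = positive control wells.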
Test [3] addresses Melanocortin receptor 4 (Homo sapiens) (UniProt P32245). Put plainly: blockade of melanocortin 4 receptor signaling – cell-based, plate reader, cherry pick, counter-screen for LGR2 antagonist project, dose response (AID 743444).

SMILES strings stand for the structures. Measured potencies and affinities stand elsewhere. A number with no mark means an inactive call. Activity calls are given as the source filed them. The rule behind the calls is not given here.

With `COc1ccc(-c2cc(C)nc3c(-c4ccccc4)cnn23)cc1`, the compound was called inactive in test [1] and in test [2].
As to `O=C(NCCc1ccccc1)c1ccc2c(c1)OCO2`, the compound was called inactive in test [1] and in test [2].
As to `Cc1cccn2c(CNCC3(c4ccccc4)CCCC3)c(C(=O)N3CCOCC3)nc12`, the compound was classed as inactive in test [1], in test [2] and in test [3].
For `CO[C@H]1CN(C)C(=O)c2ccc(NC(=O)C3CC3)cc2OC[C@@H](C)N(C(=O)Cc2ccccn2)C[C@H]1C`, the compound was classed as inactive in test [1], in test [2] and in test [3].
Turning to `COc1ccccc1CNS(=O)(=O)c1ccc(N2CCCC2)cc1Br`, the call in test [1], in test [2] and in test [3] was inactive.
Take `Cc1ccccc1S(=O)(=O)N1[C@H](C#N)[C@H](c2ccc(C#CC3CCCCC3)cc2)[C@H]1CO`: the compound was classed as inactive in test [1] and in test [2].
On to `COc1ccccc1C=NNC(=O)c1ccncc1`, for which the call in test [1], in test [2] and in test [3] was inactive.
For `O=C(Nc1cc(S(=O)(=O)Nc2ccccc2Cl)ccc1O)c1ccc(F)cc1F`, the compound was called inactive in test [1], in test [2] and in test [3].
As for `CCN(C(=O)COC(=O)C12CC3CC(CC(O)(C3)C1)C2)c1c(N)n(Cc2ccccc2)c(=O)[nH]c1=O`, the call in test [1], in test [2] and in test [3] was inactive.
Take `COC(=O)c1ccc2nc(-c3cccc(N)c3)cn2c1`: the compound was classed as inactive in test [1] and in test [2].
On to `C[C@H](CO)N1C[C@H](C)[C@H](CN(C)C(=O)Nc2ccccc2)OCCCC[C@H](C)Oc2ccc(NC(=O)NC3CCCCC3)cc2C1=O`, for which the outcome in test [1], in test [2] and in test [3] was inactive.
With `COc1ccc(S(=O)(=O)Nc2ccc3c(c2)C(=O)N([C@H](C)CO)C[C@H](C)[C@H](CN(C)S(=O)(=O)c2ccc(F)cc2)OCCCC[C@@H](C)O3)cc1`, the result in test [1], in test [2] and in test [3] was inactive.
On to `O=C(Cc1ccccc1Cl)Nc1cccnc1`, for which the outcome in test [1], in test [2] and in test [3] was inactive.
As to `CC(C)(C)c1ccc(C(=O)NCCOc2ccccc2F)cc1`, the compound was called inactive in test [1] and in test [2].
For `C[C@H](CO)N1C[C@H](C)[C@@H](CN(C)S(=O)(=O)c2cccs2)Oc2c(cccc2N(C)C)C1=O`, the compound was called inactive in test [1], in test [2] and in test [3].
As for `CCOC(=O)C1=CCN(S(=O)(=O)c2ccccc2C)C1c1cccc(C)c1` (stereo not drawn), the outcome in test [1], in test [2] and in test [3] was inactive.
Consider `O=C(NCCOc1ccccc1)[C@@H]1CCCN1C(=O)c1cccs1`, for which the compound was classed as inactive in test [1], in test [2] and in test [3].
Turning to `CN(c1ccccc1)S(=O)(=O)c1cccc(NC(=O)c2cc(=O)c3ccccc3o2)c1`, the result in test [1] and in test [2] was inactive.
For the compound `Cc1ccc(-c2nc(-c3ccncc3)no2)c(Cl)c1`, the call in test [1] and in test [2] was inactive.
In the case of `COc1cc(NC(=O)c2cccc3c(-c4cnn(C)c4)coc23)cc(OC)c1OC`, the compound was called inactive in test [1] and in test [2].
As to `CCc1ccc2ncc(S(=O)(=O)c3ccc(C)c(C)c3)c(N3CCCC3)c2c1`, the result in test [1], in test [2] and in test [3] was inactive.
`CC1(c2ccccc2Cl)NC(=O)N(CC(=O)N2CCc3ccccc32)C1=O` (stereo not drawn): the compound was classed as inactive in test [1], in test [2] and in test [3].
For the compound `O=C(NCc1ccc(F)cc1)c1cc(C2CCCCN2S(=O)(=O)c2cccs2)on1` (stereo not drawn), the compound was classed as inactive in test [1], in test [2] and in test [3].
Consider `O=C(c1ccc(F)cc1)N1CC(=O)N2[C@@H](CO)[C@@H](c3ccc(C#CC4CCCC4)cc3)[C@@H]2C1`, for which the result in test [1], in test [2] and in test [3] was inactive.
Take `COc1ccc2c3c([nH]c2c1)[C@H](CO)N(C(C)=O)CC31CCN(C(=O)CN2CCOCC2)CC1`: the outcome in test [1], in test [2] and in test [3] was inactive.
As for `CC(C)c1ccc(NC(=O)N2CCN(S(=O)(=O)c3ccccc3)CC2)cc1`, the call in test [1], in test [2] and in test [3] was inactive.
For the compound `CC(C)(C)NC(=O)c1cccc(NC(=O)c2ccc3c(c2)C(=O)N(C(C)(C)C)C3=O)c1`, the compound was classed as inactive in test [1], in test [2] and in test [3].
Take `C[C@@H]1CN([C@H](C)CO)C(=O)c2c(c3ccccc3n2C)-c2ccccc2CO[C@H]1CN(C)S(=O)(=O)c1cn(C)cn1`: the compound was called inactive in test [1], in test [2] and in test [3].
Take `CO[C@H]1CN(C)C(=O)c2ccc(NC(=O)c3ccc(-c4ccccc4)cc3)cc2OC[C@@H](C)NC[C@@H]1C`: the result in test [1], in test [2] and in test [3] was inactive.
As to `CC(=O)c1ccc(S(=O)(=O)N2CCC(NC(=O)Nc3cccc(F)c3)CC2)cc1`, the compound was classed as inactive in test [1], in test [2] and in test [3].
As for `CCc1nnc2cccc(Cl)n12`, the call in test [1], in test [2] and in test [3] was inactive.
As to `CC(C)NC(=O)Nc1ccc2c(c1)C(=O)N([C@H](C)CO)C[C@@H](C)[C@H](CN(C)S(C)(=O)=O)OCCCC[C@H](C)O2`, the compound was called inactive in test [1], in test [2] and in test [3].
Regarding `Cc1noc(C)c1S(=O)(=O)Nc1cccc2c1O[C@H](CN(C)C(=O)Nc1ccc(F)cc1)[C@H](C)CN([C@H](C)CO)C2=O`, the result in test [1], in test [2] and in test [3] was inactive.
Turning to `COc1cccc(C(=O)Nc2ccc3c(c2)OC[C@@H](C)N(CC2CC2)C[C@H](C)[C@H](OC)CN(C)C3=O)c1`, the result in test [1], in test [2] and in test [3] was inactive.
For the compound `CCOC(=O)Nc1ccc(N2CCOCC2)c(S(=O)(=O)Nc2ccc(Cl)cc2)c1`, the activity change, negative = cytotoxicity in test [1] is 19.4% [at 6 µM]. The result in test [2] and in test [3] was inactive.
For the compound `C[C@H](CO)N1C[C@H](C)[C@H](CN(C)Cc2ccccc2)Oc2c(NS(=O)(=O)c3cn(C)cn3)cccc2C1=O`, the result in test [1], in test [2] and in test [3] was inactive.
With `CC(=O)Nc1cccc(-c2ccnc3c2CC(C(=O)NCc2cccnc2)O3)c1` (stereo not drawn), the compound was called inactive in test [1], in test [2] and in test [3].
Regarding `CC1CN(C(=O)c2cccc(S(=O)(=O)Nc3cc(Cl)ccc3Cl)c2)CC(C)O1` (stereo not drawn), the compound was called inactive in test [1], in test [2] and in test [3].
For the compound `CCn1cc(S(=O)(=O)Nc2cccnc2)cn1`, the outcome in test [1], in test [2] and in test [3] was inactive.
For the compound `CO[C@@H]1CN(C)C(=O)c2ccc(NC(=O)C3CC3)cc2OC[C@@H](C)NC[C@@H]1C`, the compound was called inactive in test [1], in test [2] and in test [3].
As to `Cc1cc(Cl)ccc1OCCCC(=O)Nc1cc(S(=O)(=O)N2CCOCC2)ccc1N1CCOCC1`, the result in test [1], in test [2] and in test [3] was inactive.
On to `COc1ccc(S(=O)(=O)N2CCN(C(=O)c3ccc(C)o3)CC2)cc1`, for which the call in test [1], in test [2] and in test [3] was inactive.

Source of the values: PubChem BioAssay.
